Source: PubChem BioAssay
NS3h inh CB – hepatitis C NS3 helicase inhibition, primary screen. actives 1.6% (n = 16,000). AID 687043. inhibition, % at 100 µM. NS3h Cy5-dT15 DNA binding, fluorescence polarization;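 active = inhibition above the average over every tested compound plus 3 SD, cut at about 40% in these data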
Cy5 interf NS3h – Cy5 fluorescence interference, HCV helicase counter-screen; fluorescence interference ratio at 100 µM; Cy5-dT15 DNA with NS3h; actives lie on both sides; signal over control mean, under 1 quenches; AID 720488; actives 6% (n = 16,000);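 active = compound fluorescence over control fluorescence at most 0.8, a quencher, or at least a set upper limit, an enhancer; inactive = ratio between 0.8 and the set upper limit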
An asterisk follows results filed as active. This is a sample that favours compounds with a hit; in the whole collection about 6.8% have one here.

SMILES	NS3h inh CB	Cy5 interf NS3h
CCOC(=O)CCN(CP(C)(=O)OC(C)C)C(=O)OCC (stereo unspecified)	1	1
COc1ccccc1C/C(N)=N\OC(=O)COc1ccc(Cl)cc1	14	1.1
O=C(O)[C@@H]1C2CCCCC2=C2CCCCC2[C@@H]1C(=O)O (stereo partly specified)	-5	1
COC(=O)c1ccccc1NC(=O)COc1ccc(Br)cc1	12	0.96
CCOC(=O)c1c(C)nn2c1NC(c1ccc(Cl)cc1)CC2C(F)(F)F (stereo unspecified)	9	0.99
COc1ccc(N(CC(=O)Nc2ccc(I)cc2)S(=O)(=O)c2ccccc2)cc1	16	1.1
O=C(CSc1nc2ccc([N+](=O)[O-])cc2[nH]1)Nc1ccc2c(c1)OCO2	12	0.6*
O=C(O)c1cccc2c(Br)ccc(C(=O)O)c12	3	0.68*
Cc1cccc(NC(=O)/C(C#N)=C\c2cc(C)n(-c3cccc(C)c3C)c2C)c1	8	0.96
COc1ccc(CCNC(=O)COc2ccc(C)cc2)cc1	7	1
CCOC(=O)c1c(-c2ccc(OC)cc2)csc1NC(=O)c1cccc([N+](=O)[O-])c1	12	0.75*
O=C1NC(=S)S/C1=C\c1ccc(O)c(O)c1	27	1
CC(CCC(=O)Nc1nc2ccccc2s1)CC(=O)Nc1nc2ccccc2s1 (stereo unspecified)	7	0.98
Cc1cc(Cl)ccc1OCC(O)CN1CCCC1 (stereo unspecified)	1	1.1
C=CCN1C(=O)/C(=C\c2cccc(OCC(=O)O)c2)C(=O)NC1=S	32	0.99
Cc1cccc(/C=N\N2CCN(c3ccccc3)CC2)c1	0	1
CC(O)c1cccc(NC(=O)c2cnn3c2NC(c2ccco2)CC3C(F)(F)F)c1 (stereo unspecified)	17	0.49*
CN(C)c1ccc(-c2nc3cc(NC(=S)NC(=O)c4ccco4)ccc3o2)cc1	-5	1
CC(C)COc1ccc(C(=O)Nc2cccc3ccccc23)cc1	23	1.1
COc1ccccc1N1C(=O)NC(=O)/C(=C\c2ccc(Br)cc2)C1=O	19	0.92
O=C(N/N=C\C=N/NC(=O)c1ccccc1Cl)c1ccccc1Cl	-8	1
COc1cc(NS(=O)(=O)c2ccc(NC(=O)c3ccc4ccccc4c3)cc2)nc(OC)n1	9	1.1
Cc1ccc(CNC(=O)C(=O)N2CCCC2)cc1	4	1.3*
O=C(Cc1ccc(Cl)cc1)Nc1cccnc1	19	0.71*
Cc1cc(C)c(N(C=O)C(=O)C2C(C)C3C=CC2C32CC2)c(C)c1 (stereo unspecified)	12	1
SMILES	NS3h inh CB	Cy5 interf NS3h
COCCCNC(=O)CN(c1cccc([N+](=O)[O-])c1)S(=O)(=O)c1ccccc1	14	0.73*
O=C1Nc2ccccc2/C1=N/N=C\c1ccccc1[N+](=O)[O-]	33	0.59*
O=C(NC1CCCCC1Cc1ccco1)c1cccc2ccccc12 (stereo unspecified)	1	0.9
NC1=NC(=O)/C(=C/c2ccccc2OCc2ccc([N+](=O)[O-])cc2)S1	-7	0.97
O=C1S/C(=C/c2ccccc2)C(=O)N1CC(=O)N1c2ccccc2Sc2ccc(Cl)cc21	-12	1.1
C/C(=N/N=C\c1ccccc1)C1C(=O)c2ccccc2C1=O	0	0.68*
O=C1C=CC(=O)N1c1ccc(Cc2ccc(N3C(=O)C=CC3=O)c(Cl)c2)cc1Cl	14	1
CC(=O)c1ccc(NC(=O)Cc2ccc(Cl)cc2)cc1	12	0.97
COc1ccc(N(CC(=O)NCCSc2nc3ccccc3s2)S(=O)(=O)c2ccccc2)c(OC)c1	8	1.1
CCOc1ccc2ccc(OCC)c(/C=C3/SC(=S)NC3=O)c2c1	-2	1
COc1ccc(CN2CCN(Cc3cccnc3)CC2)c(OC)c1OC	-10	1
Cc1ccccc1/C=C1\SC(=S)N(C(C(=O)O)C(C)C)C1=O (stereo unspecified)	8	1
Cc1ccc(OCC(=O)Nc2ccc(C)cc2[N+](=O)[O-])cc1	19	1
Cc1ccc(CSCCNC(=O)CN(c2cccc([N+](=O)[O-])c2)S(=O)(=O)c2ccccc2)cc1	20	1.1
CC(=O)Nc1cccc(-c2nc3ccccc3s2)c1	4	1.1
NC1=NC(=O)/C(=C\c2ccc(-c3ccc([N+](=O)[O-])cc3)o2)S1	-2	1.2*
CCOC(=O)CCc1c(C)nc2c(C)c(-c3ccccc3)[nH]n2c1=O	8	1.2*
O=C(Nc1ccc(S(=O)(=O)NC(=O)C2CCCCC2)cc1)c1cccc(Br)c1	-2	0.59*
Cc1c(N(C(=O)c2ccccc2)C(=O)c2ccccc2)c(=O)n(-c2ccccc2)n1C	-6	0.96
CCOc1ccccc1/C=C1/C(=O)NN(c2ccc(C)c(Cl)c2)C1=O	14	0.74*
COc1cc([N+](=O)[O-])ccc1-c1ccc(/C=C2\SC(=S)NC2=O)o1	16	0.97
Cc1ccc(N=Cc2ccc([N+](=O)[O-])s2)c(C)c1	29	0.8*
CCOC(=O)C1=C(C)N=c2s/c(=C\c3cc(Cl)c(O)c(OC)c3)c(=O)n2C1c1ccccc1 (stereo unspecified)	1	1
Cc1ccc(N2C(=O)CC(NCc3cccnc3)C2=O)cc1 (stereo unspecified)	8	1.3*
O=C(O)c1ccc2c(c1)C(=O)N(c1ccc(-c3nc4cc(N5C(=O)c6ccc(C(=O)O)cc6C5=O)ccc4[nH]3)cc1)C2=O	10	0.65*
SMILES	NS3h inh CB	Cy5 interf NS3h
COc1ccc(/C(N)=N\OC(=O)COc2ccccc2C)cc1	14	0.97
COc1cc(Br)cc(/C=C2\C(=O)NN(c3ccccc3)C2=O)c1O	45*	0.82
COc1cc(NC(=O)c2ccccc2I)ccc1NC(=O)c1ccco1	22	1.1
Cc1ccc(C2CC(C(F)(F)F)n3ncc(C(=O)NCCN4CCOCC4)c3N2)cc1 (stereo unspecified)	9	0.77*
CC(C)(C)CC(C)(C)NC(=O)CSc1nc2ccccc2o1	6	0.91
COc1ccc2c(c1)OCC/C2=N/OC(=O)c1ccc(C)cc1	20	1
O=C(Nc1ncc(Cc2ccc(F)cc2)s1)c1ccccc1Br	7	0.97
COc1cc2c(cc1NC(=O)CCC1CCCC1)oc1ccccc12	-5	1.1
Cc1ccc(NC(=O)N(Cc2ccccc2)C(C)C2CC2)cc1 (stereo unspecified)	10	0.6*
O=C1C2C3CCC(O3)C2C(=O)N1c1cccc([N+](=O)[O-])c1 (stereo unspecified)	0	0.9
O=C1/C(=C/c2ccccc2[N+](=O)[O-])SC(=S)N1c1cccc(C(F)(F)F)c1	-2	0.76*
CCc1ccc(NC(=O)C(=O)NCc2ccc3c(c2)OCO3)cc1	10	1.1
CCOC(=O)CSc1nc(N)c(C#N)c(-c2ccc(O)cc2)c1C#N	7	0.99
CCOC(=O)c1cccc(NC(=O)c2ccco2)c1	16	0.68*
Cc1ccc(/C(N)=N\OC(=O)c2cccc([N+](=O)[O-])c2C)cc1	29	1
CCOc1c(/C=C2\C(=O)NN(c3ccccc3)C2=O)cccc1OC	10	1
O=C1C(Cl)=C(Nc2ccccc2F)C(=O)N1c1ccc(Cl)cc1	1	1
O=C(NC(=S)Nc1ccc([N+](=O)[O-])cc1O)c1ccccc1	9	1.1
CCOC(=O)c1c(-c2ccccc2)oc2cc(Br)c(OC(C)C(=O)OC)cc12 (stereo unspecified)	10	0.87
N/C(=N/OC(=O)c1ccc(Br)cc1)c1ccc(Cl)cc1	7	1
Cc1ccc(OCCOCCOc2ccc(/C=c3\sc4nc5ccccc5n4c3=O)cc2)cc1	9	1.3*
O=C(NC(=S)N1CCCCCC1)c1cccnc1	5	1
COc1cccc(CN2CCN(C3CCC(C)CC3)CC2)c1 (stereo unspecified)	-6	1.1
